# Measurements as given in PubChem BioAssay (Tox21).
# Records with an inconclusive call do not appear. Where a call stands in place of a potency, no number is given. A number with no mark means an inactive call. Active and inactive are the calls of the source. The call rests on the fitted dose curve; in most records, active means well fitted cell-killing curve with a large enough effect in the repeat runs; inconclusive means weak or mixed curves, or effect the other way; inactive means flat fitted curve, though single readings scatter.
# Assay: cAMP Responsive Elements (CRE) small molecule antagonists, cell-based qHTS assay: qHTS cell viability counter screen (AID 2060913); further: nearly all actives have a fitted effect of over 40% in size
# Settings: CRE-bla HEK293T viability, CellTiter-Glo luminescence, 5 h; series mostly up to 92.4 µM
# Summary of the method: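 Steps: cells plated and held 18 hrs at 37 C/5% CO2; compounds and NKH477 (0.25 uM final) added; 3 hrs incubation; reporter substrate read; CellTiter-Glo added to measure cytotoxicity by luminescence.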
SMILES,Potency,"viability change, negative = cytotoxic"
COc1ccc2c(c1)CCCC2=O,inactive,–
OCCC(F)(F)C(F)(F)C(F)(F)C(F)(F)C(F)(F)C(F)(F)F,inactive,–
O=C1Cc2ccccc2N1c1c(Cl)cccc1Cl,inactive,–
CC1(C)[C@@H]2CC[C@]3(C2)[C@@H]1C(=O)CCC3(C)C,inactive,–
CC1(C)CCC[C@]2(C)[C@H]3CCO[C@]3(C)CC[C@@H]12,inactive,–
SCCSCCS,inactive,–
COC(=O)c1ccccc1O,inactive,–
CCCCC(CC)COC(=O)c1ccc(N(C)C)cc1 (stereo not given),inactive,–
Nc1nc(-c2ccccc2)c(Br)c(=O)[nH]1,inactive,–
Cc1ccc(C(=O)O)cc1[N+](=O)[O-],inactive,–
CCCCCCCCCCCCCC(=O)OC(C)C,inactive,–
Clc1cc(Cl)c(Cl)nc1Cl,inactive,–
NNc1nncc2ccccc12,inactive,–
Cc1nc2c([nH]1)c(=O)n(C)c(=O)n2Cc1ccco1,inactive,–
O=C1c2c(O)ccc(O)c2C(=O)c2c(NCCNCCO)ccc(NCCNCCO)c21,inactive,–
CC(=O)N(CC(=O)N(C)C)c1ccccc1,inactive,–
O=C(O)C(O)[C@H](O)[C@@H](O)[C@H](O)[C@H](O)CO (stereo not given in full),inactive,–
Clc1ccc2nsnc2c1NC1=NCCN1,inactive,–
CN(C)C(=O)Nc1ccccc1,inactive,–
CC(C)CC(=O)CC(C)CC(C)C (stereo not given),inactive,–

SMILES,Potency,"viability change, negative = cytotoxic"
CCCCC=O,inactive,–
O=c1[nH]c(=O)c2cn[nH]c2[nH]1,inactive,–
O=C(O)CNCC(=O)O,–,19.6% [at 8.39 µM]
O=C(OCCN1CCOCC1)c1cccnc1Nc1cccc(C(F)(F)F)c1,inactive,–
CC(C)c1ccccc1,inactive,–
Cc1cc(C)c(S(=O)(=O)O)cc1N=Nc1cc(S(=O)(=O)O)c2ccccc2c1O,inactive,–
CC(Cc1cccc(C(F)(F)F)c1)NCCOC(=O)c1ccccc1 (stereo not given),inactive,–
CCN(CC)c1ccc(N=Nc2ccccc2)cc1,inactive,–
CCOC(=O)CC(=O)c1ccccc1,inactive,–
Nc1nc(-c2ccccc2)cs1,inactive,–
Nc1nc2ccccc2n1Cc1ccc(F)cc1,inactive,–
CC(C(=O)O)c1cccc(C(=O)c2ccccc2)c1 (stereo not given),inactive,–
CC(C)C(C)C,inactive,–
COc1cc(OC)nc(NC(=O)NS(=O)(=O)Nc2ccccc2C(=O)N(C)C)n1,inactive,–
Nc1nnnn1-c1ccccc1,inactive,–
CCCCCCOCCO,inactive,–
O=C(O)COC(=O)Cc1ccccc1Nc1c(Cl)cccc1Cl,inactive,–
COc1cc2c(cc1OC)-c1cc(=Nc3c(C)cc(C)cc3C)n(C)c(=O)n1CC2,inactive,–
Cc1ccc(Cl)c(N)c1Cl,inactive,–
CC(CCl)OP(=O)(OC(C)CCl)OC(C)CCl (stereo not given),inactive,–

# Assay: cAMP Responsive Elements (CRE) small molecule agonists, cell-based qHTS assay: qHTS cell viability counter screen (AID 2060914);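 further: viability read after 3 h of compound exposure; nearly all actives have a fitted effect of over 50% in size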
# Settings: CRE-bla HEK293T viability, CellTiter-Glo luminescence, 5 h; series mostly up to 92.4 µM
# Summary of the method: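 CRE-bla HEK293T cells in 10% dialyzed FBS medium were exposed to compounds for 3 h at 37C after 18 h plating. CellTiter-Glo was then added in the same wells, and luminescence was read after 30 min at room temperature.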
SMILES,Potency,"activity change, negative = cytotoxicity"
COc1ccc2c(c1)CCCC2=O,inactive,–
OCCC(F)(F)C(F)(F)C(F)(F)C(F)(F)C(F)(F)C(F)(F)F,inactive,–
O=C1Cc2ccccc2N1c1c(Cl)cccc1Cl,inactive,–
CC1(C)[C@@H]2CC[C@]3(C2)[C@@H]1C(=O)CCC3(C)C,inactive,–
CC1(C)CCC[C@]2(C)[C@H]3CCO[C@]3(C)CC[C@@H]12,inactive,–
SCCSCCS,inactive,–
COC(=O)c1ccccc1O,inactive,–
CCCCC(CC)COC(=O)c1ccc(N(C)C)cc1 (stereo not given),inactive,–
Nc1nc(-c2ccccc2)c(Br)c(=O)[nH]1,inactive,–
Cc1ccc(C(=O)O)cc1[N+](=O)[O-],inactive,–
CCCCCCCCCCCCCC(=O)OC(C)C,inactive,–
Clc1cc(Cl)c(Cl)nc1Cl,inactive,–
NNc1nncc2ccccc12,inactive,–
Cc1nc2c([nH]1)c(=O)n(C)c(=O)n2Cc1ccco1,inactive,–
O=C1c2c(O)ccc(O)c2C(=O)c2c(NCCNCCO)ccc(NCCNCCO)c21,inactive,–
CC(=O)N(CC(=O)N(C)C)c1ccccc1,inactive,–
O=C(O)C(O)[C@H](O)[C@@H](O)[C@H](O)[C@H](O)CO (stereo not given in full),inactive,–
Clc1ccc2nsnc2c1NC1=NCCN1,inactive,–
CN(C)C(=O)Nc1ccccc1,inactive,–
CC(C)CC(=O)CC(C)CC(C)C (stereo not given),inactive,–

SMILES,Potency,"activity change, negative = cytotoxicity"
CCCCC=O,inactive,–
O=c1[nH]c(=O)c2cn[nH]c2[nH]1,inactive,–
O=C(O)CNCC(=O)O,–,-11.1% [at 8.39 µM]
O=C(OCCN1CCOCC1)c1cccnc1Nc1cccc(C(F)(F)F)c1,inactive,–
CC(C)c1ccccc1,inactive,–
Cc1cc(C)c(S(=O)(=O)O)cc1N=Nc1cc(S(=O)(=O)O)c2ccccc2c1O,inactive,–
CC(Cc1cccc(C(F)(F)F)c1)NCCOC(=O)c1ccccc1 (stereo not given),inactive,–
CCN(CC)c1ccc(N=Nc2ccccc2)cc1,inactive,–
CCOC(=O)CC(=O)c1ccccc1,inactive,–
Nc1nc(-c2ccccc2)cs1,inactive,–
Nc1nc2ccccc2n1Cc1ccc(F)cc1,inactive,–
CC(C(=O)O)c1cccc(C(=O)c2ccccc2)c1 (stereo not given),inactive,–
CC(C)C(C)C,inactive,–
COc1cc(OC)nc(NC(=O)NS(=O)(=O)Nc2ccccc2C(=O)N(C)C)n1,inactive,–
Nc1nnnn1-c1ccccc1,inactive,–
CCCCCCOCCO,inactive,–
O=C(O)COC(=O)Cc1ccccc1Nc1c(Cl)cccc1Cl,inactive,–
COc1cc2c(cc1OC)-c1cc(=Nc3c(C)cc(C)cc3C)n(C)c(=O)n1CC2,inactive,–
Cc1ccc(Cl)c(N)c1Cl,inactive,–
CC(CCl)OP(=O)(OC(C)CCl)OC(C)CCl (stereo not given),inactive,–
